Test [1] in a line: qHTS assay for small molecule agonists of the p53 signaling pathway (AID 651631; calls by dose curve; also: nearly all actives have a fitted effect of over 15% in size; also: potency is read from the fitted curve at half-maximal effect). The method, boiled down: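 Beta-lactamase reporter activity under p53 response elements was quantified in HCT-116 cells by FRET fluorescence, following 16 h incubation with test compounds at 37 °C and 2 h substrate development at room temperature.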
(Quantitative high-throughput screening tests each substance at several concentrations.)

Test [2] can be described thus: qHTS assay for small molecules that induce genotoxicity in human embryonic kidney cells expressing luciferase-tagged ATAD5 (AID 651632). Also: nearly all actives have a fitted effect of over 15% in size. The method in brief:
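Luminescent reporter readout, HEK293T ATAD5-luc line: 16 hr drug exposure (37C, 5% CO2) followed by Amplite, 30 min RT.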

Test [3] can be described thus: qHTS assay for small molecule agonists of the p53 signaling pathway - cell viability (AID 651633; calls by dose curve;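 also: p53RE-bla HCT reporter cells with a stable beta-lactamase p53 reporter; series mostly up to about 83 µM; nearly all actives have a fitted effect of over 30% in size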). The method, boiled down: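 p53RE-bla cells, seeded at 4,000 per well and rested 5 h at 37 C/5% CO2, received compounds in DMSO for 16 h at 37 C. CellTiter-Glo was then added, and luminescence was read after 30 min at room temperature to gauge cytotoxicity.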
A short description of test [4]: qHTS assay for small molecule disruptors of the mitochondrial membrane potential - cell viability (AID 720634; calls by dose curve;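 also: human HepG2 liver cancer cells; series mostly up to about 83 µM; nearly all actives have a fitted effect of over 20% in size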). The method in brief:
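HepG2, 1 hr compound, 37 C. ATP luminescence via CellTiter-Glo, 30 min RT, same well as m-MPI.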

Test [5] in a line: qHTS assay to test for compound auto fluorescence at 590 nm (red) in HepG2 cells (AID 720674). The method in brief:
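Rose Bengal sodium served as the red fluorophore standard. HepG2 monolayers (overnight attachment, MEM with 10% FBS) were exposed to test compounds for 1 hr at 37 C and read at Ex 540/Em 590 nm.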

A short description of test [6]: qHTS assay to test for compound auto fluorescence at 535 nm (green) in HepG2 cells (AID 720675).
Test [7] is described as follows: qHTS assay to test for compound auto fluorescence at 460 nm (blue) in HEK293 cells (AID 720678). The method in brief: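 HEK293, 2,000 cells/well, 10% dialyzed FBS; attach 4-5 hr 37C; pin compound or DMSO; o/n 37C/5% CO2; fluorescence 405/460 nm; triamterene-equivalent units.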
Test [8] is described as follows: qHTS assay to test for compound auto fluorescence at 590 nm (red) in HEK293 cells (AID 720679). The method in brief:
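Intensity at 540nm excitation and 590nm emission is reported as Rose Bengal sodium-equivalent autofluorescence. Measurements followed overnight exposure (37C, 5% CO2) of HEK293 cells, 2,000 per well, to 23 nL compound.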

Test [9] can be described thus: qHTS assay to test for compound auto fluorescence at 460 nm (blue) in HEK293 cell free culture (AID 720681). The method, boiled down:
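Test compounds were pinned into cell-free culture medium (DMEM with 10% FBS) and fluorescence was read directly at Ex/Em 405/460 nm. Signals were expressed as fluorescence equivalents of triamterene, with DMSO vehicle as control.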

Test [10] is described as follows: qHTS assay to test for compound auto fluorescence at 535 nm (green) in HEK293 cell free culture (AID 720682). The method, boiled down:
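Each library compound, or DMSO control, is added by pintool to medium alone, comprising DMEM and 10% FBS. Emission at 535 nm following 485 nm excitation is quantified against fluorescein.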

Test [11] can be described thus: qHTS assay to test for compound auto fluorescence at 590 nm (red) in HEK293 cell free culture (AID 720683). The method, boiled down: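 Tox21 10K library compounds were pinned into cell-free DMEM with 10% FBS and fluorescence was read at excitation 540 nm. Activity is expressed as Rose Bengal sodium equivalency.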
The nature of test [12]: qHTS assay to test for compound auto fluorescence at 590 nm (red) in HepG2 cell free culture (AID 720684). The method in brief:
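Red fluorescence (540 nm excitation, 590 nm emission) was measured after compound transfer into cell-free MEM supplemented with 10% FBS. Values are equivalencies against Rose Bengal sodium.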

The nature of test [13]: qHTS assay to test for compound auto fluorescence at 460 nm (blue) in HepG2 cell free culture (AID 720685). The method in brief: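 Compound (23 nL) or DMSO pinned into cell-free MEM with 10% FBS; blue fluorescence read at 405/460 nm excitation/emission, expressed as auto-fluorescence equivalency to triamterene.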
Test [14] is described as follows: qHTS assay to test for compound auto fluorescence at 535 nm (green) in HepG2 cell free culture (AID 720686).
Test [15] is described as follows: qHTS assay for small molecules that induce genotoxicity in human embryonic kidney cells expressing luciferase-tagged ATAD5 - cell viability (AID 651634; calls by dose curve; also: nearly all actives have a fitted effect of over 25% in size). The method, boiled down:
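Viability read: CellTiter-Fluor fluorescence, 30 min at 37C. Cells: HEK293T, luciferase-tagged ATAD5. Exposure: 15.5 hr, 37C, 5% CO2, compound or DMSO vehicle.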

Test [16] can be described thus: qHTS assay for small molecule disruptors of the mitochondrial membrane potential (AID 720635). The method in brief:
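HepG2 cells (2,000/well) attached overnight at 37C, then took compound for 1 hr at 37C, 5% CO2. Mito-MPS dye was added for 30 min; fluorescence was read at 490/535 nm (monomers) and 540/590 nm (aggregates).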

Test [17] in a line: qHTS assay to test for compound auto fluorescence at 535 nm (green) in HEK293 cells (AID 720680).
A short description of test [18]: qHTS assay to test for compound auto fluorescence at 460 nm (blue) in HepG2 cells (AID 720687). The method in brief:
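Cells (2,000/well in MEM with 10% FBS) attached overnight at 37 C, then were exposed to compound or DMSO for 1 hr at 37 C, 5% CO2. Fluorescence read at Ex/Em 405/460 nm, expressed as triamterene-equivalent signal.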

For test [19], the target named is Glucocorticoid receptor (Homo sapiens) (UniProt P04150). Put plainly: qHTS assay to identify small molecule agonists of the glucocorticoid receptor (GR) signaling pathway (AID 720691; active = well fitted activation curve with a large enough effect in the signal ratio in the repeat runs, not every such curve was filed as active; the % refers to the signal ratio). The method in brief: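 qHTS in GR-bla HeLa cells: 4 h settling at 37 C/5% CO2, 18 h compound incubation at 37 C, 2 h LiveBLAzer B/G FRET substrate at room temperature, fluorescence intensity measured.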
Chain of Glucocorticoid receptor (Homo sapiens) (P04150 whole entry, looked up): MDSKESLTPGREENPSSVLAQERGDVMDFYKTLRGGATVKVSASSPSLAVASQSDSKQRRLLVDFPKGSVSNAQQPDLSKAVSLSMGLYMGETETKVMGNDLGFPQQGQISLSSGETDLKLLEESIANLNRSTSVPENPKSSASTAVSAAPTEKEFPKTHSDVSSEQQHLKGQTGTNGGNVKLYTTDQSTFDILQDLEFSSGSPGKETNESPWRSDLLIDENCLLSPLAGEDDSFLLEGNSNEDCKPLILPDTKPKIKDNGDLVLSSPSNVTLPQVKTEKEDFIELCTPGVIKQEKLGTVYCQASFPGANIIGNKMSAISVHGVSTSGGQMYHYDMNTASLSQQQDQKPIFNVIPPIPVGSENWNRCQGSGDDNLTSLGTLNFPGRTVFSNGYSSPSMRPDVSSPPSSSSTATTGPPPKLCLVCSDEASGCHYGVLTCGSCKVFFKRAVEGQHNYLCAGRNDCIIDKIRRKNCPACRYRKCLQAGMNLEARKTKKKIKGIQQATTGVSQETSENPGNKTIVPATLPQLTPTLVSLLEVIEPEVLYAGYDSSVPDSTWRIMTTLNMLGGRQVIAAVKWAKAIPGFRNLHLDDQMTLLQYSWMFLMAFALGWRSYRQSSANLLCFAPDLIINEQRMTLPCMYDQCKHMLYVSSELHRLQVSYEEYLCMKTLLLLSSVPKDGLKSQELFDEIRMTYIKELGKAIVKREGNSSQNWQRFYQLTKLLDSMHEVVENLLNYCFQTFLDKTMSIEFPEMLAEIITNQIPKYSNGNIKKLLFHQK

The target is the same in test [20]. Put plainly: qHTS assay to identify small molecule antagonists of the glucocorticoid receptor (GR) signaling pathway (AID 720692; active = well fitted inhibition curve with a large enough effect in the signal ratio in the repeat runs, not every such curve was filed as active; the % refers to the signal ratio). The method, boiled down:
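Inhibition of glucocorticoid signalling is measured in HeLa cells with a GRE-controlled beta-lactamase reporter; cells are co-treated with compound and 5 nM dexamethasone (final) for 18 h before FRET substrate readout.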

Values without a mark were called inactive. Records with an inconclusive call do not appear. Activity calls are given as the source filed them. Unless noted, calls follow the shape of the dose curve; as a rule, active = well fitted curve in the direction sought with a large enough effect in the repeat runs; inconclusive = weak or mixed curves; inactive = no such curve, though single readings can be large; an effect the other way counts as inactive or inconclusive.
% is scaled to controls: 0 for no effect and ±100 for the full control effect.

Regarding `O=C(O)COC(=O)Cc1ccccc1Nc1c(Cl)cccc1Cl`, the Potency entry in test [1], in test [2], in test [3] and in [4] was “inactive” throughout. For the same molecule, in test [5], the fluorescence, relative to Rose Bengal is 0.242% [at 18.6 µM]. Also, the fluorescence, % of fluorescein control in test [6] is -0.151% [at 18.6 µM]; in test [14], 0.0255% [at 18.6 µM]. For the same molecule, the fluorescence, % of triamterene in test [7] was 0.0454% [at 18.6 µM]. The fluorescence, % of fluorescent control in test [8] was -0.0045% [at 18.6 µM]; in test [9] it was 0.0686% [at 18.6 µM]; in test [11], -0.172% [at 18.6 µM]; in test [13] it was 0.0872% [at 18.6 µM]. For the same molecule, the activity change in test [10] is 0.0139% [at 18.6 µM]. In test [12], the fluorescence, % of Rose Bengal was -0.0238% [at 18.6 µM].

Turning to `Cn1c(N)nc2nc[nH]c2c1=O`, the Potency entry in [1], in [2], in test [3], in test [15], in test [16] and in test [9] was “inactive” in each case. Also, the Potency entry in test [13], in test [18], in test [19] and in [20] was “inactive” each time. Further, the outcome in [5], in [6], in test [17], in test [10], in [11] and in test [12] was inactive.

In the case of `C=CC(C)(CCC=C(C)C)OC(=O)c1ccccc1` (stereo not drawn), the Potency result in test [1], in test [2], in test [3], in [15], in [7] and in [9] was “inactive” throughout. The Potency entry in test [13], in test [18] and in test [20] was “inactive” throughout. The outcome in [5], in test [8], in [17], in test [10], in test [11] and in test [12] was inactive. The result in [14] was inactive.

On to `CCCC[C@H]1CN(CC2CCOCC2)C(=O)OC12CCN(C1(C)CCN(C(=O)c3c(C)ncnc3C)CC1)CC2`, for which the Potency result in [1], in test [2], in test [3], in test [4], in test [16] and in [7] was “inactive” each time. Moreover, the Potency entry in test [13] and in test [18] was “inactive” throughout. Besides, the molecule was called inactive in test [5], in [6], in [8], in test [17], in test [10] and in test [11]. The call in test [12] and in [14] was inactive.

For the molecule `Cn1c(=O)c2c(ncn2CC(O)CO)n(C)c1=O` (stereo not drawn), the Potency result in [1], in test [2], in test [3], in test [15], in test [16] and in test [20] was “inactive” each time. Also, in test [5], the fluorescence, relative to Rose Bengal is 0.442% [at 18.6 µM]. Further, the fluorescence, % of fluorescein control in test [6] is -0.21% [at 18.6 µM]; in test [14], -0.0139% [at 18.6 µM]. The fluorescence, % of fluorescent control in test [8] is -0.424% [at 18.6 µM]; in test [9], -0.0654% [at 18.6 µM]; in test [11] it was 0.293% [at 18.6 µM]; in test [13], -0.106% [at 18.6 µM]; in test [18], -0.0218% [at 18.6 µM]. The activity change in [10] is -0.0177% [at 18.6 µM]. The fluorescence, % of Rose Bengal in [12] is -0.139% [at 18.6 µM].

With `COCCO`, the Potency result in [1], in test [2], in test [3], in [4], in test [9] and in [18] was “inactive” in each case. In addition, the Potency result in test [19] and in test [20] was “inactive” each time. In addition, the call in test [5], in [6], in test [8], in test [10], in test [11] and in test [12] was inactive. Further, the molecule was called inactive in test [14].

Take `CCCCCCc1ccc(N)cc1`: the Potency result in [1], in [2], in [3], in test [15], in test [7] and in test [13] was “inactive” throughout. For the same molecule, the Potency entry in test [19] and in test [20] was “inactive” in each case. Further, the molecule was classed as inactive in test [5], in [6], in test [8], in [17], in [10] and in [11]. The call in test [12] and in test [14] was inactive.

As for `CCCCOC(=O)c1ccccc1C(=O)OCC(CC)CCCC` (stereo not drawn), the Potency in [1] is 54.5 µM (active). Also, the Potency result in [2], in [3], in [15], in test [7], in test [9] and in [13] was “inactive” each time. The Potency result in test [18] and in test [19] was “inactive” each time. Moreover, the result in test [5], in [6], in test [11], in test [12] and in test [14] was inactive.

The values are drawn from PubChem BioAssay (Tox21).
